CYP2C19 activ = human CYP2C19 activators, primary screen, biochemical, luminescence | recombinant CYP2C19, luciferin-H EGE luminescence; active compounds read high; 0 = fully inhibited enzyme, 1 = untreated enzyme | activation factor at 5 µM | 96,000 tested, under 10 active | Cytochrome P450 2C19 (Homo sapiens), P33261;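 active = activation factor of at least 2 at 5 µM in the primary screen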
CYP2C19 inhib = blockers of cytochrome P450 2C19 activity – biochemical, luminescence, ADME assay, primary screen | P33261 | CYP2C19 Supersomes, luciferin-H EGE luminescence, 30 min | inhibition, % at 5 µM | actives 21% (n = 96,000);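 active = CYP2C19 inhibition above a set limit at 5 µM in the primary screen, cut at about 50% in these data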
CYP2C9 inhib = blockers of cytochrome P450 2C9 activity – biochemical, luminescence, ADME assay, primary screen; CYP2C9 Supersomes, luciferin-H conversion; actives 20% (n = 96,000); P11712; AID 777, 2007; inhibition, % at 5 µM;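 active = blocking of liver enzyme CYP2C9 beyond about 50% at 5 µM, limit read from the data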
Target sequence (P11712 whole entry, looked up): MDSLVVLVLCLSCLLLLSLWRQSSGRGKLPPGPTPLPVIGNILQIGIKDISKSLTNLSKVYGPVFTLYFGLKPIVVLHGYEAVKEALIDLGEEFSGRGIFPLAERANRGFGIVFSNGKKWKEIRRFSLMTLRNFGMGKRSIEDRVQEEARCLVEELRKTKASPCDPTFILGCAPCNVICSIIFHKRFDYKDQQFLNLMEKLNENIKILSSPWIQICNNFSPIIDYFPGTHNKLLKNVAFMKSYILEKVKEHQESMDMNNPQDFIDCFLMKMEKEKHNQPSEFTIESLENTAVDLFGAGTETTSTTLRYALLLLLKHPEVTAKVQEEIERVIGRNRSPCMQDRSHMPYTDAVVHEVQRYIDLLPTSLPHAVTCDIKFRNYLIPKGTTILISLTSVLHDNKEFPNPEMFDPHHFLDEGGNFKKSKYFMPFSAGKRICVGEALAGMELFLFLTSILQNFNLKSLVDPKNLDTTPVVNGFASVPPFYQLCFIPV
PostGolgi ctrl = growth inhibition of yeast control strain, primary screen, counter-screen for post-Golgi transport modulator project | efflux-deficient yeast background strain, growth absorbance A615, 16 h | inhibition, % at 10 µM | actives 5% (n = 98,000)
CYP2C9 activ = human CYP2C9 activators, primary screen, biochemical, luminescence; recombinant CYP2C9, luciferin-H conversion; active compounds read high; factor 1 = untreated enzyme, 0 = blocked; Cytochrome P450 2C9 (Homo sapiens), P11712; actives 1.4% (n = 96,000); activation factor at 5 µM; AID 1024, 2008;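 active = activation factor of 2 or more for CYP2C9 at a 5 µM dose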
PostGolgi yeast = phenotypic screen on post-Golgi transport, primary screen; post-Golgi transport phenotypic cell assay; inhibition, % at 10 µM; actives 0.9% (n = 98,000); AID 739, 2007;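 note: yeast cells grown in 1536-well plates; yeast grown about 18 h at 30C before absorbance read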
Of the large screens only hits and unclear results are named; the others gave an inactive call; ! = a repeat was not active. Shown are actives, neighbours in structure and some others; about 32% of the full set was active somewhere. Cut-off read from the data, not from the text of the source, unless noted: active = inhibition above about 30%; inactive = the rest.

CC1CN(S(=O)(=O)c2ccc(-c3nc4ccccc4s3)cc2)CC(C)O1 (configuration not stated)	none
O=C1CN(C(=O)c2cnccn2)c2ccccc2N1	none
COC(=O)c1ccccc1NC(=O)c1ccc(COc2ccc(C)c(C)c2)o1	CYP2C19 inhib 52
CC(C(=O)NCc1ccc2c(c1)OCO2)N(c1ccccc1)S(C)(=O)=O (configuration not stated)	none
Cn1nc(C(=O)NC2=NCCS2)ccc1=O	none
Cc1ccc(OC(=O)c2ccc3snnc3c2)cc1	none
O=C1NC(c2ccccc2)C(C(=O)c2cccs2)=C1O (configuration not stated)	none
CCCSc1nc(NCc2ccco2)c2c3c(sc2n1)COC(C)(C)C3	CYP2C9 inhib 56, PostGolgi ctrl 47
CCn1cc(Cl)c(C(=O)Nc2nc3ccccc3n2CCN2CCCCC2)n1	none
COc1ccc2c(C=Nc3c(C)n(C)n(-c4ccccc4)c3=O)c(O)n(Cc3ccco3)c(=O)c2c1	CYP2C19 inhib 60!, CYP2C9 inhib 72!, PostGolgi ctrl 63!
Cc1cc(C)cc(OCC(=O)Nc2ccccc2N2CCCCC2)c1	none
Cc1ccc(-c2nnc(N3CCN(C(=O)COc4ccccc4)CC3)c3ccccc23)cc1	CYP2C19 inhib 79, CYP2C9 inhib 87, PostGolgi ctrl 50
Cc1ccccc1C1C(C#N)=C2NC(=O)c3c(sc4c3CCCCC4)N2C2=C1C(=O)CC(C)(C)C2 (configuration not stated)	PostGolgi ctrl 40.9
CCOC(=O)Nc1ccc2c(c1)N(C(=O)CCN1CCOCC1)c1ccccc1S2	CYP2C19 inhib 65
COc1ccc(OC)c(NC(=O)c2nnn(Cc3ccc(Br)cc3F)c2N)c1	PostGolgi ctrl 31.2
O=S(=O)(Nc1ccc(N2CCOCC2)cc1)c1cccs1	CYP2C19 inhib 90
O=C(CSc1nnc(-c2cccs2)o1)N1CCCCC1	none
Cc1cc(NC(=O)CSc2nc(CCC3CCCC3)nc3ccccc23)no1	CYP2C19 inhib 87, CYP2C9 inhib 90
O=C(O)CC(C(=O)Nc1cccc(C(F)(F)F)c1)C1CCCO1 (configuration not stated)	none
O=C(c1ccco1)N1CCN(S(=O)(=O)N2CCOCC2)CC1	none
N=c1c2c(-c3ccccc3)c(-c3ccccc3)n(Cc3ccco3)c2ncn1CCN1CCOCC1	PostGolgi yeast 52.3
CCOc1ccccc1NS(=O)(=O)c1c(C)noc1C	CYP2C19 inhib 74.7, CYP2C9 inhib 71.0
CCc1ccccc1N1C(=O)C2CC=CCC2C1=O (configuration not stated)	none
CCSc1nnc(N2C(=O)CC(c3ccsc3)C3=C2CC(C)(C)CC3=O)s1 (configuration not stated)	none
O=C(Nc1ccc(S(=O)(=O)N2CCOCC2)cc1)c1ccc(Br)o1	none
N#CCSc1ncnc2sc3c(c12)CCC3	none
N#CC1=C(N)N2C(=C(C#N)C13CCCCC3)SC1CCCCC12O (configuration not stated)	none
O=C1c2ccccc2C(=O)N1Cc1nc2ccccc2c(=O)n1Cc1ccco1	none (no result: PostGolgi ctrl, PostGolgi yeast)
O=C1C=C(NCc2ccc(Cl)c(Cl)c2)C2(CCCCC2)O1	CYP2C19 inhib 77
COCCn1c(-c2ccsc2)nc2c1c(=O)[nH]c(=O)n2CC(C)C	CYP2C19 inhib 55.3
Cc1ccc(S(=O)(=O)N(CC(=O)N/N=C/c2cccc3c2OCCO3)c2ccccc2F)cc1	CYP2C19 inhib 82, CYP2C9 inhib 94
O=C(NCC(=O)N1CCC(N2CCCCC2)CC1)C1CCCCC1	PostGolgi ctrl 30
CC(/C=C/c1ccccc1)=N\NC(=O)c1ccncc1	none
CCC(Oc1ccccc1)C(=O)Nc1ccc(S(=O)(=O)Nc2cnc3ccccc3n2)cc1 (configuration not stated)	none
CN(CCC#N)C(=O)Cn1nc(Cc2ccncc2)c2ccccc2c1=O	none
Cc1cc(C)n(C(C[N+](=O)[O-])c2ccc(Cl)cc2)n1 (configuration not stated)	CYP2C19 inhib 76, CYP2C9 inhib 58
CC1(c2ccccc2)NC(=S)N2C1NC(=S)N2c1ccccc1 (configuration not stated)	CYP2C19 inhib 70
O=C1NC(=S)SC1=C1CCCC1	CYP2C9 inhib 74.3, PostGolgi ctrl 56.0

Screens (PubChem)
